# PLK1 PBD inh = PLK1 (human) polo-box domain binding inhibition; P53350; hit rate 2.8% among 360,000; Potency, µM, for the others: max response, negative = inhibition, usual class: inhibitors; Plk1 PBD binding of FITC phosphopeptide, fluorescence polarization; AID 720504; note: series mostly up to about 57 µM; % is set by controls: 0 for no effect and ±100 for the full control effect; nearly all actives have a fitted effect of over 65% in size
# Target sequence (P53350 whole entry, looked up, the tested form may be a part): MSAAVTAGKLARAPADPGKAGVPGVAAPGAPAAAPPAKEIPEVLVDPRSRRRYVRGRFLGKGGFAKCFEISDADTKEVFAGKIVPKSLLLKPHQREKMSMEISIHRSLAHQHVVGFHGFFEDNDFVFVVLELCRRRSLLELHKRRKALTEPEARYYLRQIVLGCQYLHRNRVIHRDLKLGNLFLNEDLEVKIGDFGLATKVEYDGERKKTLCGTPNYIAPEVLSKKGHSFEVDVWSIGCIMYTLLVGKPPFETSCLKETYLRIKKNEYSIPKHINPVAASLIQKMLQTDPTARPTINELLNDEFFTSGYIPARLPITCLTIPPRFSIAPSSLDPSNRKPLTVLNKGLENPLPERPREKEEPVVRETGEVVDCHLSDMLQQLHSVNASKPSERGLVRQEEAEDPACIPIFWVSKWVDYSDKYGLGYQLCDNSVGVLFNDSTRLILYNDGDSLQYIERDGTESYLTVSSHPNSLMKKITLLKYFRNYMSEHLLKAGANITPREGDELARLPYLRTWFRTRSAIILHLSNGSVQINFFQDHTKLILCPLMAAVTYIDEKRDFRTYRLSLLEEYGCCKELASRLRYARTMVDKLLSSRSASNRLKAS
# G9a block = G9a (human) methyltransferase inhibition; Q96KQ7; G9a H3K9 monomethylation, AlphaScreen, 2 h; Potency, µM (doses to about 102 µM), for inactives: at the highest dose activity, negative = inhibition, actives largely listed as inhibitors; hit rate 8.8% among 350,000; AID 504332; note: % is set by controls: 0 for no effect and ±100 for the full control effect; nearly all actives have a fitted effect of over 75% in size
#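 Enzyme 20 nM + cpd, 15 min RT; add b-H3K9 pep 500 nM / SAM 20 uM; 2 h RT; anti-H3K9me1 Ab 0.5 ug/mL + SA donor / anti-rabbit acceptor beads 20 ug/mL each, 10 min; AlphaScreen read.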
# JMJD2A Tudor = inhibitors of human JMJD2A Tudor domain | AlphaScreen JMJD2A-Tudor / H3K4me3 peptide binding | Potency, µM (titrated, usually from 114 µM), for the others: at the top dose activity change, negative = inhibition, usual class: inhibitors | hit rate 4.4% among 390,000 | O75164 | AID 504339; note: % is set by controls: 0 for no effect and ±100 for the full control effect; nearly all actives have a fitted effect of over 50% in size
# HP1b binding inh = HP1-beta chromodomain-methylated histone interaction inhibition. Potency, µM (doses to about 114 µM), for the others: at the top dose activity change, negative = inhibition, most hits filed as inhibitors. hit rate 0.56% among 390,000. AlphaScreen HP1-beta / biotin-H3K9me3 peptide binding. AID 540317. P83916; note: nearly all actives have a fitted effect of over 70% in size
#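 AlphaScreen: HP1-beta (50 nM) preformed 30 min with biotin-H3(1-18)K9me3 peptide (50 nM) in PBS pH 7.4, 0.01% Tween-20. Compound added for 30 min at RT, then streptavidin donor/nickel chelate acceptor beads (10 ug/mL) for 30 min.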
# BAZ2B block = blocks human BAZ2B. hit rate 4.4% among 360,000. Q9UIF8. AlphaScreen BAZ2B-H3K14Ac peptide displacement. Potency, µM (highest dose often 114 µM), inactives show at the highest dose activity change, negative = inhibition, most hits filed as inhibitors; note: % is set by controls: 0 for no effect and ±100 for the full control effect; nearly all actives have a fitted effect of over 60% in size
#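 BAZ2B 50 nM plus b-H3(5-23)K14Ac 50 nM, PBS pH 7.4/0.01% Tween-20, 30 min RT; compound added (max 110 uM), 30 min RT; streptavidin donor/Ni-chelate acceptor beads 10 ug/mL final, 20 min dark; AlphaScreen read.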
# Sfp inh = blocks B. subtilis Sfp PPTase activity; Q9F4F7; Biochemical Sfp PPTase activity, qHTS; Potency, µM, without a hit: largest response in the series, negative = inhibition, usual class: inhibitors; hit rate 3.5% among 310,000; AID 1490;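 note: the enzyme is Sfp with the accession as filed and its product quenches rhodamine fluorescence; 0% = enzyme reaction without inhibitor and -100% = no enzyme wells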
#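 With Hepes-Na pH 7.6 buffer containing 10 mM MgCl2, Sfp (15 nM) modified BHQ-2-YbbR (12.5 uM) using rhodamine-CoA (5 uM). Two reads 30 minutes apart at 525/598 nm yielded each well's rate.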
# Numbers without * were called inactive; ? = inconclusive; · = no result given; [ ] = remark or other dose. Shown are actives, neighbours in structure and some others; about 12% of the full set was active somewhere. Calls come from the whole dose curve; as a rule, active = well fitted curve in the direction sought with a large enough effect; inconclusive = small, poorly fitted or top-dose-only effect, or another doubt; inactive = no such curve, though single readings can be large; an effect the other way counts as inactive or inconclusive. Potency is the fitted concentration of half-maximal effect.
SMILES,PLK1 PBD inh,G9a block,JMJD2A Tudor,HP1b binding inh,BAZ2B block,Sfp inh
COC1(OC)N=C(N)C2(C#N)C(c3ccc(C)cc3)C12C#N (stereo not drawn),-10%,?,-9%,20%,?,13%
CCOC(=O)c1c(-c2ccccc2)csc1NC(=O)/C(C#N)=C/c1ccc(O)c(OC)c1,25%,40µM*,-32%,?,?,?
COc1ccc(N(CC(=O)Nc2ccccc2C)S(=O)(=O)c2ccccc2[N+](=O)[O-])c(OC)c1,7.5µM*,-23%,?,?,-8%,21%
CCOC(=O)c1ccccc1NC(=O)c1sc2ncn(CC)c(=O)c2c1C,·,?,-7%,33%,0%,·
O=c1cc(CO)oc(C(Nc2ccccn2)c2ccccc2Cl)c1O (stereo not drawn),?,1.1µM*,28µM*,?,?,50µM*
CC(=O)Nc1ccc(NC(=O)CCn2nnc3ccccc32)cc1,19µM*,·,?,?,18%,-13%
CCn1c(=O)cc(OCC(=O)NCc2ccc(C)o2)c2ccccc21,-9%,?,-24%,-4%,4%,32µM*
Cn1c(N2CCN(C(=O)Nc3ccc(C(F)(F)F)cc3)CC2)nc2ccccc21,11µM*,-27%[2.33 µM],?,-1%,-6%,16%
CCc1cc(C(c2ccncc2)N2CCN(C)CC2)c(NC(=O)c2ccccc2)s1 (stereo not drawn),-13%,40µM*,-35%,16%,?,-17%
Cc1cccc(C(=O)OC(C)C(=O)Nc2ccc(S(=O)(=O)Nc3ncccn3)cc2)c1C (stereo not drawn),-2%,?,-17%,17%,9%,·
Cc1cccc(C(=O)NCC(c2cccs2)S(=O)(=O)c2cccs2)c1 (stereo not drawn),·,1%[59 µM],-2%,55%,4%,·
CC[C@H](C)[C@H](NC(=O)[C@H](Cc1ccc(O)cc1)NC(=O)[C@@H]1CCCN1C(=O)[C@@H](N)CCCN=C(N)N)C(=O)N[C@@H](CC(C)C)C(=O)O,·,·,·,·,·,24%
CCCCN(C(=O)CSc1nnnn1C)C1CCS(=O)(=O)C1 (stereo not drawn),-9%,-11%[12.7 µM],-20%,35%,-3%,·
CCC(C)NC(=O)c1cc(-c2cccs2)nc2ccccc12 (stereo not drawn),-9%,21%,-9%,70%,-1%,9%
Cc1nc2ccccc2n1/N=C/c1ccc([N+](=O)[O-])s1,-6%,50µM*,-19%,-23%,-33%,4%
Cc1ccc(-c2cc(-c3ccc(C)o3)nc(N)c2C#N)cc1,13µM*,2µM*,32µM*,?,71µM*,13µM*
Cc1ccccc1Nc1cc(C(=O)NCc2cccs2)c2ccccc2n1,·,18%[59 µM],-5%,63%,·,·
NC(=O)c1ccsc1NC(=O)COC(=O)/C=C/c1ccccc1,-3%,-25%,-18%,-11%,2%,·
CCCC(=O)N1CCCC1(C)C(=O)N(C)Cc1cccc2ccccc12 (stereo not drawn),5%,·,·,·,·,·
O=C(c1cc(F)c(F)cc1Cl)N1CCN(c2ncccn2)CC1,-9%,51%,-13%,19%,-11%,22%
NS(=O)(=O)c1ccc(Sc2ccccn2)c([N+](=O)[O-])c1,3%,0%,-10%,16%,-7%,16%
Cc1ccc(C(C2C(=O)CC(C)(C)CC2=O)C2C(=O)CC(C)(C)CC2=O)s1,2.7µM*,45µM*,-32%,14%,?,50µM*
C=C/C(C)=C/CC1C(=C)CCC2C(C)(C(=O)O)CCCC12C (stereo not drawn),19µM*,5%[12.7 µM],56µM*,20%,-34%,-2%
O=[N+]([O-])c1ccc(NC(=S)N/C(=N/CS(=O)(=O)c2ccccc2)c2ccccc2)cc1,19µM*,11µM*,-25%,25%,?,-7%
CCN(CC)CCNC(=O)C(=O)NCC(c1ccc2c(c1)OCO2)N1CCOCC1 (stereo not drawn),·,7%[59 µM],-8%,11%[57 µM],3%,·
SMILES,PLK1 PBD inh,G9a block,JMJD2A Tudor,HP1b binding inh,BAZ2B block,Sfp inh
O=C(NNC(=S)NCc1ccccc1)c1cccc([N+](=O)[O-])c1,-17%,-42%,-28%,20%,-20%,10%
Cc1onc(-c2ccccc2)c1C(=O)NN1CCOCC1,-4%,·,-1%,34%,·,·
COc1ccc(C2c3ccc4ccccc4c3Oc3ncn(CCN(C)C)c(=N)c32)cc1 (stereo not drawn),-4%,23%[2.33 µM],-34%,18%,-23%,-3%
CCN1CCN(C(=O)NC(c2ccc(C)c(F)c2)C(Cl)Cl)CC1 (stereo not drawn),-8%,?,-8%,19%,-8%,12%
CCc1ccc(NC(=O)c2cnn3c(C)cc(C)nc23)cc1,·,·,-9%,·,·,·
COc1ccc(Nc2c3c(nc4ccc(NC(=O)c5ccc(F)cc5)cc24)CCCC3)cc1OC,·,?,56µM*,?,32µM*,·
CSc1nc2ccc(NC(=O)c3ccc(=O)[nH]c3)cc2s1,-12%,50µM*,-4%,-1%,-1%,2%
CCOC(=O)c1c(-c2ccccc2)oc2ccc(O)c(CN3CCN(C)CC3)c12,0%,50µM*,-27%,-8%,-38%,6%
COc1ccc(C2CC(c3c(O)n(C4CCCCC4)c(=O)[nH]c3=O)=Nc3ccccc3S2)cc1 (stereo not drawn),·,7%[59 µM],-5%,34%,8%,·
O=C(NCc1n[nH]c(=S)n1-c1ccc(Br)cc1)c1ccc(S(=O)(=O)N2CCCC2)cc1,-4%,2.5µM*,-32%,23%,-35%,-1%
CCN(CC)CCCC(C)n1c(-c2ccccc2)nc2c(NCCOC)nc(C)nc21 (stereo not drawn),·,·,·,·,·,25%
CCOc1cc(/C=C2\C(=O)N(CCc3ccc(OC)c(OC)c3)C(C)=C2C(=O)OC)ccc1O,-7%,?,40µM*,?,50µM*,50µM*
S=C(NCCN1CCOCC1)Nc1ccc(Nc2ccccc2)cc1,-11%,·,-30%,?,?,-2%
COc1cccc(CN2CCN(C(c3ccccc3)c3ccccc3)CC2)c1O,6%,·,50µM*,?,35µM*,?
O=C(Nc1cccc(C(F)(F)F)c1)c1ccc2c(c1)nnn2C1CCCC1,·,3%[59 µM],-4%,13%,4%,·
CCCCCSc1nc2c(c(=O)[nH]c(=O)n2C)n1C(C)C,?,40µM*,-8%,9%,8%,-6%
Cc1ccccc1Cn1c(CN2CCC(C(=O)NCc3cccnc3)CC2)cc2ccccc21,·,-32%[59 µM],-34%,7%,?,·
O=C(O)c1ccc(-c2nc(-c3ccc(Cl)c(Cl)c3)cs2)cc1,27µM*,-34%,-11%,40%,-12%,-16%
NC1=C(Cl)C(=O)c2ccccc2C1=O,-10%,·,89µM*,-19%,·,·
CCOc1ccc(NC(=S)NC(=O)c2c(Br)cnn2C)c([N+](=O)[O-])c1,-13%,28µM*,?,?,?,-6%
CN(CC(=O)Nc1ccccc1Br)C(=O)CN1CCN(Cc2cccc(Cl)c2)CC1,-3%,·,-27%,8%,·,·
COc1ccc(-c2cc(C3CCN(C(=O)OC(C)(C)C)CC3)[nH]n2)cc1,-13%,3%,?,-15%,-13%,5%
CCn1c2c(c3cc(C(=O)O)ccc31)CCCC2=O,30µM*,-9%[12.7 µM],-20%[11.4 µM],-11%,-18%,19%

# Screening data (PubChem)
